# Assay outcomes deposited in PubChem BioAssay by several laboratories.
# Sampled rows, rich in hits. Any-hit rate of the full collection: about 2.2%.
# KLF5 inh – suppresses KLF5 promoter-driven expression; DLD-1 KLF5 promoter-luciferase reporter, luminescence; inhibition, % at 5 µM; actives 0.23% (n = 290,000); AID 1700;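 active = inhibition above a per-plate limit of that plate's mean compound inhibition plus 3 SD, cut at about 60% in these data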;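 also: 0% = DMSO wells and 100% = LY294002 at 200 µM; higher means less KLF5 promoter-driven luciferase light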
# IEC-6 cytotox – kills IEC-6 intestinal cells in KLF5 counter-screen. AID 1825. inhibition, % at 5 µM. IEC-6 cytotoxicity, luminescence viability. actives 0.78% (n = 290,000); in the data active = inhibition above about 22%;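 also: 0% = plate median of test compound wells and 100% = cytotoxic reference compound wells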
# BaF3 tox – counter-screen for JAK2V617F inhibitors: parental Ba/F3 viability inhibitors; inhibition, % at 5.6 µM; CellTiter-Glo ATP luminescence; actives 1.1% (n = 220,000);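 active = inhibition above a per-campaign cutoff, the mean inhibition of all tested compounds plus 3 SD, cut at about 27% in these data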;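 also: 0% = DMSO wells and 100% = JAK Inhibitor I control wells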
# aSyn UTR inh – 5' untranslated region of α-synuclein, MLPCN primary screen. alpha-synuclein 5'UTR reporter, inhibitor activity. inhibition, % (tested at 7.5 µM). actives 0.82% (n = 300,000). AID 1813; in the data active = inhibition above about 60%;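 also: H4 neuroglioblastoma cells stably carrying SNCA 5'UTR luciferase fusion; 0% = DMSO wells and 100% = positive control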
# Ba/F3 V617F tox – lowers viability of Ba/F3 cells expressing EpoR and JAK2V617F; ATP luminescence; inhibition, % at 5.6 µM; actives 1.1% (n = 220,000); AID 1446;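 active = inhibition above the campaign mean plus 3 SD over all tested compounds, cut at about 24% in these data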;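 also: cytokine-independent growth of Ba/F3 cells driven by EpoR plus mutant JAK2; 0% = DMSO-treated cells and 100% = JAK inhibitor I control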
# APP transl inh – APP translation inhibition. SH-SY5Y APP 5'UTR-luciferase reporter, luminescence. inhibition, % at 2 µM. actives 0.82% (n = 190,000);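 active = inhibition above a set limit, derived from the sample mean plus 3 SD, cut at about 45% in these data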
# Numbers without * were called inactive; ? = inconclusive; · = not tested or not shown.
SMILES,KLF5 inh,IEC-6 cytotox,BaF3 tox,aSyn UTR inh,Ba/F3 V617F tox,APP transl inh
CC(C)C[C@H](N)c1nnc(S(=O)(=O)Cc2cccc(F)c2)o1,-21,-4,1,-25,-3,-5
CCOC(=O)c1ccccc1NC(=O)CSc1ccc(-c2ccccn2)nn1,0,4,·,69*,·,·
Cc1ccc(S(=O)(=O)N2CCC(NC(=O)c3ccccc3)CC2)cc1,-18,4,90*,23,-1,8
C/C(=N\NC(=O)c1cc2ccccc2cc1O)c1ccccn1,27,0,·,88*,·,·
CC1=C(C)/C(=N\OS(=O)(=O)c2ccc(C)cc2)C=CC1=O,-19,-6,68*,·,88*,90*
Cc1ccc(C[n+]2cccc(-c3ccccc3)c2)c(C)c1,-25,13,69*,-9,77*,-4
CCC(C)(C)c1ccc(OCC(=O)Nc2ccncc2)cc1,-26,-9,·,-15,·,·
C=CCn1c(O)c(N=NC(=S)Nc2ccccc2F)c2ccccc21,-4,8,6,67*,4,19
O=C1C=C(c2cccs2)C[C@H](c2ccccc2)[C@H]1n1nnc([N+](=O)[O-])n1,5,8,11,71*,18,16
CNC[C@H](Cc1ccccc1)NC[C@@H](Cc1cccc2ccccc12)NCCc1ccc(C)cc1,7,-4,·,123*,·,·
O=C(Nc1cccc(-c2ccc(N3CCCCC3)nn2)c1)c1ccc(Br)o1,·,·,·,-26,·,·
O=C1C=CC2C(c3ccc4c(c3)OCO4)CC1N2Cc1ccccc1 (configuration not stated),-25,-2,6,9,-1,10
CC(C)C(C(=O)Nc1ccc2c(c1)OCCO2)N1C(=O)c2ccccc2C1=O (configuration not stated),12,-6,94*,-3,0,-13
COc1ccc2c(c1)c(CC(=O)Nc1nnc(C3CC3)s1)c(C)n2C(=O)c1ccc(Cl)cc1,-8,7,38*,24,17,·
CCc1ccc(OCC(=O)NNC(=S)NC(=O)C2CCCCC2)c(Br)c1,-2,2,·,-6,·,·
CCOc1ccc(N(CC(=O)Nc2ccccc2C)S(=O)(=O)c2c(C)noc2C)cc1,28,63*,54*,?,78*,66*
Cc1c(Cl)c([N+](=O)[O-])nn1Cc1ccc(C(=O)Nc2ccc(Cl)cn2)o1,-24,10,8,-7,3,8
Cc1ccc2c(c1)nnn2C1CCN(S(=O)(=O)c2ccc(C(=O)N3C(C)CCCC3C)cc2)CC1 (configuration not stated),-8,6,58*,-36,51*,5
C=CC#CC[N+]1(CC#Cc2ccccc2)CCOCC1,15,-6,21,9,11,5
CCn1c2ccccc2c2cc(NC(=O)CSc3nnc(-c4ccccc4)o3)ccc21,-28,9,1,-155,-3,58*
CC(C)c1ccc(OCc2cccc(C(=O)N/N=C/c3cccnc3)c2)cc1,-151,-4,4,30,-4,-103
Cc1ccc(S(=O)(=O)N(C)C)cc1NC(=S)N1CCN(Cc2ccc3c(c2)OCO3)CC1,-4,-1,6,-29,-1,-5
CNC(=S)N/N=C(\C)c1ccc(N2CCOCC2)cc1,22,4,41*,-55,96*,-31
CC(=O)OCC[n+]1c(C)n(-c2ccccc2)c2ccc(Cl)cc21,-28,1,12,10,-2,-46
CCOc1ccccc1-n1nnnc1SC(C)C(=O)OC (configuration not stated),5,-8,4,5,1,5
SMILES,KLF5 inh,IEC-6 cytotox,BaF3 tox,aSyn UTR inh,Ba/F3 V617F tox,APP transl inh
COc1ccccc1CNC(=O)c1ccc(CS(=O)(=O)c2ccc(C)cc2)o1,-14,2,·,-14,·,·
C=CCC(C#Cc1ccccc1)[N+](C)(C)CC=C (configuration not stated),-20,-1,50*,-7,41*,10
Cn1c(CNC(=O)c2ccc(F)cc2)nc2ccccc21,1,-4,0,-7,-3,-12
O=C(Nc1nc2ccccc2s1)C1CCN(S(=O)(=O)c2cc([N+](=O)[O-])ccc2Cl)CC1,3,0,43*,-81,4,·
COc1ccccc1CN1CC(C(=O)NCc2ccc(C)c(F)c2)CCC1=O (configuration not stated),-10,8,·,1,·,·
Cc1ccc(OCCNC(=O)CNC(=O)c2ccc3c(c2)OCO3)cc1,·,·,·,4,·,·
Cc1cccc(COC(=O)Nc2ccc(NC(=O)c3ccccc3Cl)cc2)c1,-7,4,·,18,·,·
